Assay [1] relates to Plasmodium falciparum Sir2 (PF13_0152, Sir2A). Briefly: pfSir2 binders on small-molecule microarrays, primary screen, biochemical, small-molecule microarray, 635 nm fluorescence (AID 1098).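 Also: score merges spot fluorescence intensity with its signal-to-noise ratio.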 As to conditions: small-molecule microarray binding, fluorescence 635 nm; higher = more signal.
A short description of assay [2]: small-molecule microarray binders of probe aDKK1, primary screen, biochemical, biotinylated probe, 635/667 nm fluorescence (AID 1099).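 Also: score merges 667nm spot fluorescence with signal to noise across triplicate slides.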 As to conditions: higher = more signal.
The nature of assay [3]: small-molecule microarray binders of probe aCHRDL2, primary screen, biochemical, biotinylated probe, 635/667 nm fluorescence (AID 1100). Particulars: higher = more signal.
A short description of assay [4]: splicing luciferase reporter signal modulators, primary screen, spliceosome inhibition project, cell-based, HEK293, splice +/- reporter (AID 1101).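 Also: HEK293 cells carrying a splicing-competent luciferase reporter gene; test concentration not given here.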 As to conditions: luminescence, 24 h, higher = more signal, called active from +8 up or from −8 down. (In general: A reporter such as luciferase makes a cellular process visible.)
Assay [5] has as its target Fibroblast growth factor 10 (Homo sapiens) (UniProt O15520). Briefly: FGF10 binders on small-molecule microarrays, primary screen, biochemical, small-molecule microarray, 635 nm fluorescence (AID 1102). Particulars: FGF10 binding, fluorescence 635 nm, higher = more signal.
Assay [6] deals with glycogen synthase kinase-3 (GSK3A per assay name; protocol says GSK3B). Briefly: GSK3 binders on small-molecule microarrays, primary screen, biochemical, small-molecule microarray, 635 nm fluorescence, GSK3A (AID 1103). Also: the record names both GSK3A and GSK3B. Particulars: small-molecule microarray binding, fluorescence 635 nm; higher = more signal.
The target of assay [7] is Epidermal growth factor receptor (Homo sapiens) (UniProt P00533). Briefly: EGFR binders on small-molecule microarrays, primary screen, biochemical, small-molecule microarray, 635 nm fluorescence (AID 1104).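 Also: score merges 667 nm emission intensity with spot signal to noise over triplicate slides.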 As to conditions: EGFR binding, higher = more signal.
Assay [8] addresses Follistatin-related protein 3 (Homo sapiens) (UniProt O95633). Briefly: FSTL3 binders on small-molecule microarrays, primary screen, biochemical, small-molecule microarray, 635 nm fluorescence (AID 1105).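 Also: score merges emission near 667 nm and signal to noise per printed spot across three slides.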 Particulars: FSTL3 binding, higher = more signal.
Assay [9] concerns the target Dickkopf-related protein 1 (Homo sapiens) (UniProt O94907). Briefly: DKK1 binders on small-molecule microarrays, primary screen, biochemical, small-molecule microarray, 635 nm fluorescence scan (AID 1106).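 Also: score merges emission near 667 nm with signal to noise over three replicate slides.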 As to conditions: DKK1 binding, higher = more signal.
Assay [10] has as its system Inhibin beta A chain (activin A). Briefly: INHBA (activin A) binders on microarrays, primary screen, biochemical, small-molecule microarray, 635 nm fluorescence scan (AID 1107).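 Also: mouse activin A protein probed at 4.33 µg/mL on printed slides; score merges bound-protein fluorescence near 667 nm with spot signal-to-noise.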 Particulars: small-molecule microarray binding, higher = more signal.
The test system of assay [11] is Human papillomavirus type 1a protein E7 (residues 44-93). In words: HPV1a E7 fragment binders on microarrays, primary screen, biochemical, small-molecule microarray, residues 44-93, 635 nm fluorescence (AID 1108).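 Also: E7 fragment applied at 1 µg/mL in TBST for 1 h at 4 C; score combines spot fluorescence with its signal to noise ratio.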 As to conditions: small-molecule microarray binding, fluorescence 635 nm; higher = more signal.
Assay [12] can be described thus: modulators of HCV replicon luciferase signal, primary screen, HCV replication inhibitor project, Huh7 cells, luciferase reporter (AID 1109).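 Also: huh7 hepatoma cells harbouring a luciferase neomycin HCV replicon reporter; luciferase luminescence as measure of HCV replicon replication; test concentration not given here.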 As to conditions: 48 h, higher = more signal.
The target in assay [13] is Left-right determination factor 2 (Homo sapiens) (UniProt O00292). In words: LEFTY2 binders on small-molecule microarrays, primary screen, biochemical, small-molecule microarray, 635 nm fluorescence scan (AID 1110). Particulars: LEFTY2 binding, higher = more signal.
Assay [14] addresses Calmodulin-1 (Homo sapiens) (UniProt P0DP23). In words: CALM1 binders on microarrays, EGTA buffer, profiling panel, biochemical, small-molecule microarray, Cy5-labelled CALM1 (AID 1111).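 Also: labelled calmodulin applied in Tris saline Tween buffer holding calcium plus EGTA and DTT.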 As to conditions: Cy5-CALM1 binding fluorescence, higher = more signal.
Assay [15] shares this target. Briefly: calcium-bound CALM1 binders on microarrays, profiling panel, artefact control for SMM control-protein annotation, biochemical, small-molecule microarray, Cy5-labelled CALM1, plus calcium (AID 1112).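 Also: score merges spot fluorescence with signal to noise from triplicate slides.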 As to conditions: Cy5-CALM1 binding fluorescence, higher = more signal.
Assay [16] can be described thus: small-molecule microarray binders of probe aWnt5a, primary screen, biochemical, biotinylated probe, 635/667 nm fluorescence (AID 1113).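 Also: score merges 667 nm fluorescence intensity with signal-to-noise per printed feature.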 Particulars: higher = more signal.
The nature of assay [17]: small-molecule microarray binders of probe aShh, primary screen, biochemical, biotinylated probe, 635/667 nm fluorescence (AID 1114).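 Also: probe is biotin-labelled aShh protein from a stem cell growth factor screen; measures binding of labelled protein to compounds printed on the slide; score merges feature fluorescence at 667 nm with signal-to-noise.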 As to conditions: higher = more signal.
A short description of assay [18]: small-molecule microarray binders of probe aNog, primary screen, biochemical, biotinylated probe, 635/667 nm fluorescence (AID 1115).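 Also: probe is biotinylated aNog protein used at 0.15 µg/mL for 1 h at 4 C; z-score combines 667 nm fluorescence of each spot with its signal to noise.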 Particulars: higher = more signal.
The target of assay [19] is Torsin-1A-interacting protein 1 (Homo sapiens) (UniProt Q5JTV8). Briefly: LAP1 binders from COS7 cell lysate, primary screen, small-molecule microarray, 635/667 nm fluorescence (AID 1116). Particulars: COS7-hLAP1 lysate binding, 635 nm fluorescence, higher = more signal.
Assay [20] has as its target Alpha-bungarotoxin (Bungarus multicinctus) (UniProt P60615). Briefly: alpha-bungarotoxin binders on microarray, profiling panel, artefact control for SMM control protein annotation, biochemical, small-molecule microarray, Alexa647 label, 635/667 nm fluorescence (AID 1117). Particulars: alpha-BTX-A647 binding fluorescence, higher = more signal.

Values joined by “and” are separate entries in the source; they are usually repeats but may differ in a detail not shown here. Equal values may be shown once. Active and inactive are the calls of the source.

Data on five compounds can be found in PubChem BioAssay.

Sequence of Follistatin-related protein 3 (Homo sapiens) (O95633 whole entry, looked up): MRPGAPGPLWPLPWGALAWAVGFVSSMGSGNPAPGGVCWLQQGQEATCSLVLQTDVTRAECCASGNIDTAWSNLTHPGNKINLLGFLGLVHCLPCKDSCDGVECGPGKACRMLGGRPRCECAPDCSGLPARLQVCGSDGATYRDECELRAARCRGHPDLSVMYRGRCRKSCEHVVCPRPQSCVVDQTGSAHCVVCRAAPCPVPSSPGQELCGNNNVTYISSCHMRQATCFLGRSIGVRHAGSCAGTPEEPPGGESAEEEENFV
Sequence of Fibroblast growth factor 10 (Homo sapiens) (O15520 whole entry, looked up): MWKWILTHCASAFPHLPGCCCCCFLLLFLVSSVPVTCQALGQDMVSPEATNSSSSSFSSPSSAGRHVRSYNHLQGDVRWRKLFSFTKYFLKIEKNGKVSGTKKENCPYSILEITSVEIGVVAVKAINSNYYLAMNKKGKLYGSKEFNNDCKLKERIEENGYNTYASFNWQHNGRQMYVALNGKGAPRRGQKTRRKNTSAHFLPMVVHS
Sequence of Dickkopf-related protein 1 (Homo sapiens) (O94907 whole entry, looked up): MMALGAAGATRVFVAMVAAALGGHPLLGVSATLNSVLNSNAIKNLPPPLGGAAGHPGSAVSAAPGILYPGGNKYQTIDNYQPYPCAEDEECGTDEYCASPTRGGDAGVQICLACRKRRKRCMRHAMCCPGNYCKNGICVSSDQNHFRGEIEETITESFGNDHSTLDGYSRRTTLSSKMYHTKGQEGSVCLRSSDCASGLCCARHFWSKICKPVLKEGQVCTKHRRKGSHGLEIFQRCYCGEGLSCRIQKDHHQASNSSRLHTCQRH
Sequence of Torsin-1A-interacting protein 1 (Homo sapiens) (Q5JTV8 whole entry, looked up): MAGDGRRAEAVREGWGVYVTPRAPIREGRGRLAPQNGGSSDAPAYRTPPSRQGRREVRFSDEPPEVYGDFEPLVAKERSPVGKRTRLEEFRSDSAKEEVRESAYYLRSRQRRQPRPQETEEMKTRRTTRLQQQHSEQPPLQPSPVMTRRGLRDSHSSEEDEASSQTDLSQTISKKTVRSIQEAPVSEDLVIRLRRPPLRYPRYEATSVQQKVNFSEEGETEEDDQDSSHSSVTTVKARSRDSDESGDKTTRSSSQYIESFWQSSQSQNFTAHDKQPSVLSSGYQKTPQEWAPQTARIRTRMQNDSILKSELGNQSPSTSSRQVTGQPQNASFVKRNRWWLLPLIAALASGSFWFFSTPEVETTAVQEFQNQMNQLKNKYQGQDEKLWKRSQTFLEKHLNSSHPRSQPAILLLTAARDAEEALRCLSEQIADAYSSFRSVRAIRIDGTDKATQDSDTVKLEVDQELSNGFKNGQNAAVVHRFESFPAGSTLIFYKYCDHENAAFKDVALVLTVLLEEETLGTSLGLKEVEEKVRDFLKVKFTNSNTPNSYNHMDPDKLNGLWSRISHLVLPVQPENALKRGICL
Sequence of Epidermal growth factor receptor (Homo sapiens) (P00533 whole entry, looked up): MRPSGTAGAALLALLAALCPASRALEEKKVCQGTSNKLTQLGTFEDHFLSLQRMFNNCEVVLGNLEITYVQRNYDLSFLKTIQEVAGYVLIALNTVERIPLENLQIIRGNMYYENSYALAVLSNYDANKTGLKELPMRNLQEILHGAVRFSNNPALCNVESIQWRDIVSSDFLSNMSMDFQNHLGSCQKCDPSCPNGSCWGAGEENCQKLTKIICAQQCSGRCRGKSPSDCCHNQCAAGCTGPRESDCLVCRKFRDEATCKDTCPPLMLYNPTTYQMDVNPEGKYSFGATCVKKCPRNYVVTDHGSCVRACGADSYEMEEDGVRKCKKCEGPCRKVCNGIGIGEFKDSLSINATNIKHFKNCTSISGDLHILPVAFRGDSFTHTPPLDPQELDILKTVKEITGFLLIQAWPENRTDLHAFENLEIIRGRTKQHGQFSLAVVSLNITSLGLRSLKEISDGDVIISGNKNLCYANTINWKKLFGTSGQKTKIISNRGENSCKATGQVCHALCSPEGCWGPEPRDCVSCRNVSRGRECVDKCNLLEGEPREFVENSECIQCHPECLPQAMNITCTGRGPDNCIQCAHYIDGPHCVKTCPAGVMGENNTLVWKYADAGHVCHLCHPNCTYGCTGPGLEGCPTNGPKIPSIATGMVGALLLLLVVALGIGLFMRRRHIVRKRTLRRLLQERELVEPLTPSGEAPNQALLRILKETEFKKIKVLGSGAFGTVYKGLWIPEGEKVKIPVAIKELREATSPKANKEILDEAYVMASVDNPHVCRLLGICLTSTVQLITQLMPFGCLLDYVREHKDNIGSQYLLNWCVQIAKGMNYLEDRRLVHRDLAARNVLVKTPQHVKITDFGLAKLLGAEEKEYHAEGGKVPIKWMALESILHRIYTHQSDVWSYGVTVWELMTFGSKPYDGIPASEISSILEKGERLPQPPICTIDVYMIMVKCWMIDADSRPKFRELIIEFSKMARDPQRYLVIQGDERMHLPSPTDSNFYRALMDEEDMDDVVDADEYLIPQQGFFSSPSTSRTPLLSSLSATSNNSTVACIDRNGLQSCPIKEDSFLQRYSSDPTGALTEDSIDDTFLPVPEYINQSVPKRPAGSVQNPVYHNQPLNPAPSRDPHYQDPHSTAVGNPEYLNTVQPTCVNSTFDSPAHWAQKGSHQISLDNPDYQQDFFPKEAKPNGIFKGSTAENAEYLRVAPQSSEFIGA
Sequence of Left-right determination factor 2 (Homo sapiens) (O00292 whole entry, looked up): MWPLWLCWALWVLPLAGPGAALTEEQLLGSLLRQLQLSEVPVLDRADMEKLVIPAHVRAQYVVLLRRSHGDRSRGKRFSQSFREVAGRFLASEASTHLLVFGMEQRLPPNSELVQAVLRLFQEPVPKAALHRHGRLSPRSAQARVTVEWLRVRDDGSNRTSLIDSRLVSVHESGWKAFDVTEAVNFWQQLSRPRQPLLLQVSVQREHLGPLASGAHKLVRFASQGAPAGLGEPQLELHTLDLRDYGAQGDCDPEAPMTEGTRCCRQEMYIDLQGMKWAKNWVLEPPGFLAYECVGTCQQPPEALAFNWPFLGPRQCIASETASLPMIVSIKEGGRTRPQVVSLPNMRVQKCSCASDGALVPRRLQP
Sequence of Alpha-bungarotoxin (Bungarus multicinctus) (P60615 whole entry, looked up): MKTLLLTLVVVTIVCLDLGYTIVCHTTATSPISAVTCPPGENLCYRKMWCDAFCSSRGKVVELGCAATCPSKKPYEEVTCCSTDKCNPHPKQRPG

With `C=CCN(CCCCC)C(=O)C(c1cccs1)N(C(=O)/C=C\C(=O)O)c1c(Cl)cccc1CO` (stereo not given), the composite z-score in assay [1] was 1.04 and 0.231; in assay [2], -0.0127 and -0.47; in assay [3], 1.15 and 0.975; in assay [5], -0.85 and -2.15; in assay [6], -0.612 and -1.36; in assay [7] it was -2.28 and -1.78. Besides, the composite z-score in assay [8] is -2.13 and -1.29; in assay [9], -3.02 and -1.77; in assay [10], -2.25 and -3.37; in [11], -0.961 and -1.88; in assay [13], -3.1 and -0.775; in assay [14], -0.332 and -1.06. Further, the composite z-score in assay [15] is 0.782 and -0.54; in assay [16], -0.228 and -0.348; in [17], -0.138 and -0.291; in assay [18], 0.509 and -0.369; in [19], 2.83 and -1.08; in assay [20], -2.56 and -0.725. In addition, the z-score in assay [4] was 0.105 (inactive) and 1.15 (inactive); in [12], -0.651 and -0.698.

As to `CON(C)C(=O)c1nnc2c3ccccc3n(S(=O)(=O)c3ccc(C)cc3)c2n1`, the composite z-score is 0.478 and 0.658 in assay [1]; -0.0748 and 0.249 in assay [2]; -0.487 and -0.75 in [3]; 0.638 and 0.746 in assay [5]; 0.67 and 1.25 in assay [6]; 0.484 and 0.58 in assay [7]. In addition, the composite z-score in assay [8] was 0.476 and 1.02; in [9], 0.614 and 0.551; in assay [10] it was 0.454 and 0.688; in [11], 0.652 and 1.1; in assay [13], 0.755 and 0.321; in assay [14], 0.761 and -0.142. For the same compound, the composite z-score is -0.318 and -1.11 in assay [15]; -0.0748 and -0.006 in [16]; -0.223 and 0.0022 in assay [17]; -0.373 and 0.0369 in assay [18]; 0.637 and 0.223 in assay [19]; 0.787 and 0.219 in [20]. The z-score is 0.317 (inactive) and 0.807 (inactive) in assay [4]; 1.78 and 1.38 in [12].

In the case of `CC(C)=NO[C@@H](C)c1cc(-c2c(C)cc(C)cc2C)no1`, the composite z-score was 0.624 in assay [1]; -0.0037 in assay [2]; 0.0373 in [3]; 0.0369 in assay [5]; -0.166 in [6]; -0.0855 in assay [7]. Moreover, the composite z-score in assay [8] was -0.234; in assay [9], -0.289; in assay [10], 0.952; in assay [11] it was -0.379; in assay [13], 0.192; in [14], -0.35. Besides, the composite z-score is -0.264 in assay [15]; -0.152 in assay [16]; 0.0899 in [17]; -0.242 in assay [18]; 0.1 in assay [19]; 0.282 in [20]. The z-score in assay [4] was -1.47 (inactive); in assay [12] it was -0.527.

Turning to `C=CCN(CCCC)C(=O)C1N(CCOCCO)C(=O)C2C(C(=O)O)C3C=CC21O3` (stereo not given), the composite z-score in assay [1] is 1.46 and 0.591; in assay [2], -0.0203 and -0.336; in assay [3] it was 1.02 and 0.53; in [5], -1.38 and -1.65; in assay [6], -1.47 and -1.21; in assay [7] it was -1.89 and -1.27. The composite z-score in [8] is -1.5 and -2.25; in assay [9], -3.09 and -1.87; in [10], -3.45 and -2.19; in assay [11], -0.0707 and -0.913; in [13], -2.91 and -1.58; in [14] it was -0.794 and -0.296. Also, the composite z-score in assay [15] was -0.0435 and 0.108; in [16], -0.256 and -0.287; in assay [17], -0.138; in [18] it was -0.216 and -0.352; in [19], 1.59 and -0.819; in assay [20], -1.59 and -0.552. Further, the z-score was 0.391 (inactive) and 0.915 (inactive) in assay [4]; 0.367 and 0.91 in assay [12].

`CC(C)=CCCC(C)=CCON=C1C[C@@H](O)[C@@H](O)[C@@H]2[C@@H]3C(=O)N([C@@H](C)c4ccccc4)C(=O)[C@@H]3CC[C@H]12`: the composite z-score in assay [1] was 0.948; in assay [2] it was -0.238; in assay [3], -0.213; in assay [5] it was 0.739; in assay [6], 0.692; in assay [7] it was 0.525. Besides, the composite z-score in [8] was 0.718; in [9], 0.645; in [10], 1.15; in assay [11], 0.893; in assay [13] it was 0.773; in assay [14], -0.282. For the same compound, the composite z-score is -0.782 in assay [15]; -0.0644 in assay [16]; 0.265 in assay [17]; -0.44 in [18]; 0.166 in assay [19]; 0.417 in assay [20]. For the same compound, the z-score in [4] was -1.19 (inactive); in assay [12], -0.745.
